From paper PMC5540273 (PLoS ONE, 2017)

Tests used:
Conditions in all cases: concentration: 1 μM, replicates: in singlicate; n = 1
[1] = tested on: RIPK5
[2] = tested on: ROCK1
[3] = tested on: ROCK2
[4] = tested on: ROS1
[5] = tested on: RPS6KA4(Kin.Dom.1-N-terminal)
[6] = tested on: RPS6KA4(Kin.Dom.2-C-terminal)
[7] = tested on: RPS6KA5(Kin.Dom.1-N-terminal)
[8] = tested on: RPS6KA5(Kin.Dom.2-C-terminal)
[9] = tested on: T1, RSK1(Kin.Dom.1-N-terminal)
T1 construct: gene RPS6KA1

[10] = tested on: T2, RSK1(Kin.Dom.2-C-terminal)
T2 construct: gene RPS6KA1

[11] = tested on: T3, RSK2(Kin.Dom.1-N-terminal)
T3 construct: gene RPS6KA3

[12] = tested on: T4, RSK2(Kin.Dom.2-C-terminal)
T4 construct: gene RPS6KA3

[13] = tested on: T5, RSK3(Kin.Dom.1-N-terminal)
T5 construct: gene RPS6KA2

[14] = tested on: T6, RSK3(Kin.Dom.2-C-terminal)
T6 construct: gene RPS6KA2

[15] = tested on: T7, RSK4(Kin.Dom.1-N-terminal)
T7 construct: gene RPS6KA6

[16] = tested on: T8, RSK4(Kin.Dom.2-C-terminal)
T8 construct: gene RPS6KA6

[17] = tested on: S6K1
[18] = tested on: SBK1
[19] = tested on: SGK2
[20] = tested on: SGK3
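Further: KINOMEscan kinase panel screen.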

| SMILES | %Inh [1] [%] | %Inh [2] [%] | %Inh [3] [%] | %Inh [4] [%] | %Inh [5] [%] | %Inh [6] [%] | %Inh [7] [%] | %Inh [8] [%] | %Inh [9] [%] | %Inh [10] [%] | %Inh [11] [%] | %Inh [12] [%] | %Inh [13] [%] | %Inh [14] [%] | %Inh [15] [%] | %Inh [16] [%] | %Inh [17] [%] | %Inh [18] [%] | %Inh [19] [%] | %Inh [20] [%] |
| --- | --- | --- | --- | --- | --- | --- | --- | --- | --- | --- | --- | --- | --- | --- | --- | --- | --- | --- | --- | --- |
| c1ccc(-c2cc(-c3c[nH]nc3-c3ccccn3)ccn2)cc1 [GW576604] | 0 | 10 | 30 | 21 | 0 | 0 | 0 | 3 | 0 | 1 | 0 | 0 | 0 | 4 | 0 | 8 | 0 | 0 | 0 | 0 |
| COc1cc2c(cc1OC[C@@H](O)CO)ncc1c3ccc(C#N)cc3[nH]c21 | 7 | 91.1 | 96.9 | 0 | 0 | 9 | 0 | 26 | 33 | 17 | 80 | 0 | 11 | 11 | 88 | 18 | 40 | 71 | 0 | 38 |
| Nc1nc(-c2ccc3c(N)n[nH]c3c2)cc(N2CCCC2)n1 [GSK2227430] | 0 | 2 | 0 | 0 | 0 | 0 | 10 | 0 | 9 | 0 | 0 | 0 | 20 | 17 | 0 | 0 | 0 | 8 | 0 | 8 |
| Fc1ccc(-c2ncn(CCCN3CCOCC3)c2-c2cccnc2)cc1 [SB-211743] | 9 | 0 | 6 | 27 | 31 | 0 | 0 | 5 | 2 | 9 | 34 | 0 | 0 | 27 | 20 | 0 | 0 | 1 | 0 | 0 |
| Cc1nnc(-c2ccc(C)c(-c3ccc(C(=O)Nc4ccc(NS(C)(=O)=O)cc4)cc3)c2)o1 [GW702865] | 4 | 0 | 11 | 0 | 1 | 0 | 0 | 17 | 13 | 0 | 0 | 0 | 0 | 0 | 0 | 0 | 0 | 0 | 0 | 4 |
| COc1ccc(CNC(=O)NC2CCN(c3ccnc(Nc4ccc(OC)cc4)n3)C2)cc1 (centres unmarked) [GSK1379727] | 55 | 40 | 40 | 0 | 0 | 0 | 7 | 0 | 0 | 0 | 7 | 0 | 0 | 0 | 0 | 21 | 2 | 3 | 0 | 0 |
| COC(=O)Nc1nc2cc(Oc3ccc(NC(=O)Nc4cc(F)ccc4F)cc3)ccc2[nH]1.Cl [GW701424] | 0 | 52 | 67 | 0 | 0 | 0 | 24 | 43 | 0 | 0 | 5 | 1 | 8 | 13 | 0 | 18 | 2 | 6 | 0 | 12 |
| NCC(NC(=O)c1cc(-c2cn[nH]c2)c(-c2ccnc3[nH]ccc23)s1)c1ccccc1.O=C(O)C(F)(F)F.O=C(O)C(F)(F)F (centres unmarked) [GSK1325775] | 16 | 100 | 99.9 | 0 | 47 | 43 | 13 | 60 | 24 | 5 | 35 | 6 | 7 | 0 | 21 | 8 | 53 | 84 | 79 | 81 |
| CCn1cnc2c(N)ncnc21 [GW345098] | 38 | 12 | 22 | 0 | 5 | 25 | 0 | 0 | 7 | 11 | 0 | 14 | 0 | 24 | 0 | 26 | 17 | 0 | 22 | 0 |
| N#Cc1c(N2CCOCC2)sc(-c2ccn[nH]2)c1-c1ccc(Cl)cc1 | 15 | 11 | 0 | 8 | 0 | 3 | 0 | 7 | 17 | 18 | 9 | 0 | 13 | 2 | 2 | 10 | 7 | 35 | 23 | 8 |
